# From PubChem BioAssay (NCI)
# This is part of a sample that, as a whole, favours compounds with a hit. Of some 83,000 tested, about 20% had one in any assay.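 Each cell line was grown in a 96-well plate and treated with one concentration of compound for 48 hours. Values below 10 were considered active.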 Values without a mark were called inactive. The source made the active and inactive calls.
# Test system: MDA-MB-435 melanoma
# Assay: NCI-60 one-dose screen, 48 h (100 = growth as untreated, 0 = no growth, -100 = all killed)
# Details: 10 µM
row,Compound,growth
1,O=C(NO)c1ccc(-c2nc3ccc4[nH]ncc4c3c3c2CCCC3)cc1,-78.1% (active)
2,O=C(CNc1nc(-c2ccccc2)cs1)Nc1ccc(Cl)cc1,-58.5% (active)
3,COc1cc2c3c(n(CCCN4CCOCC4)c(=O)c2cc1OC)-c1nc2c(cc1C3=O)OCO2,16.4%
4,Cc1ccc(/C=C/C(=O)c2ccc(NC(=O)CSc3nnc(-c4c[nH]c5ccccc45)n3-c3ccccc3)cc2)c(C)c1,49.5%
5,O=C(CN1CCN(c2ncnc3c2cnn3-c2ccccc2)CC1)Nc1nncs1,7.14% (active)
6,CC(=O)Oc1ccccc1C(=O)Oc1ccc(C(=O)/C=C/c2ccncc2)cc1,23.2%
7,O=C(NC(=S)N1CCN(c2ncnc3c2cnn3-c2ccccc2)CC1)c1ccc(Cl)cc1,89.2%
8,C/C(=N\N=C\c1ccc(N(C)C)cc1)c1ccc2c(c1)Nc1ccccc1S2,51.1%
9,COC(=O)C[C@](O)(CCCC(C)(C)O)C(=O)O[C@H]1C(OC)=C[C@@]23CCC(=O)N2CCc2cc4c(cc2[C@@H]13)OCO4,104%
10,CN1CCN(Cc2ccc(NC(=O)c3cncc(C#Cc4cnc5ccc(N[C@H]6CCOC6)nn45)c3)cc2C(F)(F)F)CC1,-79.6% (active)
11,CCOc1ccc(/C=N/NC(=O)Cn2nc(Cc3ccc([N+](=O)[O-])cc3)c3onc(C)c3c2=O)cc1,49.7%
12,CN1CCN(c2ccc(C(=O)/C=C/c3ccc(OC(F)F)cc3)cc2)CC1,-37.3% (active)
13,COc1ccc(C2N(c3ccc(Br)cc3)N=C(C(C)=O)N2[C@H]2[C@H](OC(C)=O)O[C@H](COC(C)=O)[C@@H](OC(C)=O)[C@@H]2OC(C)=O)cc1 (stereo partly drawn),83.7%
